Vif-A3G inh = inhibitors of Vif-APOBEC3G interaction | 410,000 tested, 0.076% active | Q9HC16 | HeLa A3G-eYFP + Vif (tagged APOBEC3G with the HIV-1 protein that degrades it), YFP fluorescence, overnight | Potency, µM (highest dose often 46.1 µM), for the others: at the top dose activity, negative = active, usual class: inhibitors; also: potency is read from the fitted curve at half-maximal effect; % is scaled to controls: 0 for no effect and ±100 for the full control effect; nearly all actives have a fitted effect of over 60% in size
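Read-out is eYFP fluorescence (Ex 488/Em 500-530) from Vif-expressing HeLa A3G-eYFP cells; more signal means A3G escaped Vif-mediated degradation. Cells plated overnight, compound pinned in, incubated overnight at 37 deg C.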
Vif-A3F inh = blocks the Vif interaction with APOBEC3F | HeLa A3F-eYFP + Vif (tagged APOBEC3F with the HIV-1 protein that degrades it), YFP fluorescence increase | Potency, µM (doses to about 46.1 µM), inactives show at the highest dose activity, negative = active | 390,000 tested, 0.2% active | AID 602313; also: potency is read from the fitted curve at half-maximal effect; % of control where 0% means no effect; nearly all actives have a fitted effect of over 65% in size
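HeLa cells stably expressing A3F-eYFP plus Vif, plated and incubated overnight at 37 deg C, then exposed to compounds overnight at 37 deg C. Blocked degradation read as raised yellow fluorescence (Ex 488/Em 500-530).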
12-LOX inh = inhibitors of human 12S-lipoxygenase ALOX12. P18054. purified 12hLO, xylenol orange hydroperoxide absorbance. Potency, µM (doses to about 108 µM), without a hit: top-dose activity change, negative = inhibition, most hits filed as inhibitors. 580,000 tested, 1.1% active. AID 1671190; also: potency is read from the fitted curve at half-maximal effect; % is scaled to controls: 0 for no effect and ±100 for the full control effect
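Purified human 12hLO at 150 nM in 25 mM Hepes, 0.01% Triton X-100, pH 7.0, preincubated 15 min at room temperature with compound. Reaction started with 40 uM arachidonic acid, 30 min at room temperature. Hydroperoxide measured by Fe-xylenol orange, 573/405 nm absorbance ratio.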
Glioma ERSR ind = induces the endoplasmic reticulum stress response in human glioma cells; 420,000 tested, 0.02% active; AID 602332; Potency, µM, without a hit: top-dose activation, actives largely listed as activators; U87-MG GRP78 promoter luciferase reporter, 16 h; also: potency is read from the fitted curve at half-maximal effect; series mostly up to about 76 µM; % of control where 0% means no effect; nearly all actives have a fitted effect of over 35% in size
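ERSR induction read as luciferase luminescence (Bright-Glo, 10 min at room temperature) in stably transfected human U87-MG glioma cells exposed to compounds for 16 h, using GRP78 as sensor.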
TRPML1 inh = human mucolipin-1 channel inhibition | activity change, negative = inhibition, % (concentration not given with the values) | TRPML1-inducible cells, Ca2+ dye fluorescence, FDSS; active compounds read low; inhibition of EC80 agonist-evoked calcium signal | AID 624415 | Q9GZU1 | 390,000 tested, 0.02% active; in the data active = activity change below about -50%; inconclusive = between about -30% and that limit;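 also: stimulus is agonist 54-4 at its EC80 concentration; % is scaled to controls: 0 for no effect and ±100 for the full control effect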
Target sequence (Q9GZU1 whole entry, looked up): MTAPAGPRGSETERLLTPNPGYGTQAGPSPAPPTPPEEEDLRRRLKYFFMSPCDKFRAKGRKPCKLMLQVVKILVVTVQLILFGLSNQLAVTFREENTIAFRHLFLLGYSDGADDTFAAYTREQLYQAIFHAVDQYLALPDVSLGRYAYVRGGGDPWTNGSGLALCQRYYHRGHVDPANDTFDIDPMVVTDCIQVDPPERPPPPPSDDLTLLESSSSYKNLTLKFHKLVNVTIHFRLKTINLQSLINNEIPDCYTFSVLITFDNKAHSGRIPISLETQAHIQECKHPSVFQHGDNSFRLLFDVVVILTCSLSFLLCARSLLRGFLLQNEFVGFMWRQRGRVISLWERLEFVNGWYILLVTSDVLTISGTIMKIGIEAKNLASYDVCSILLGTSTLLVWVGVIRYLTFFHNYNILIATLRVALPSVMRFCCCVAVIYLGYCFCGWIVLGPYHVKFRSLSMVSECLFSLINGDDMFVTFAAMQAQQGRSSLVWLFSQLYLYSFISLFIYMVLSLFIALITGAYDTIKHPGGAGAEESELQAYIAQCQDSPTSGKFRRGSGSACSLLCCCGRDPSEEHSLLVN
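Tet-induced TRPML1-DL cells loaded with Ca8 no-wash calcium dye were read kinetically on FDSS. Compound addition was followed by EC80 agonist 54-4 (4 uM final); inhibition was read over 110 s.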
TRPML1 ag = human mucolipin-1 channel agonism | TRPML1-expressing cells, Ca2+ dye fluorescence, FDSS | activation, % (test concentration not listed) | 410,000 tested, 0.12% active; in the data active = activation above about 50%; inconclusive = mostly about 30% to 49%; also: 0% is about no effect
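Agonist activity was taken from a 110 s kinetic Ca2+ dye read on the FDSS after pinning compounds onto TRPML1-DL cells. The cells were seeded at 1,500/well with Tet inducer, incubated about 16 h, then dye-loaded at room temperature.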
* hit, by the source's call; ! = a repeat was not active; [ ] = remark or other dose. An excerpt weighted towards active compounds, which were near 1.3% of everything screened. Unless noted, calls follow the shape of the dose curve; as a rule, active = well fitted curve in the direction sought with a large enough effect; inconclusive = small, poorly fitted or top-dose-only effect, or another doubt; inactive = no such curve, though single readings can be large; an effect the other way counts as inactive or inconclusive.

How did COC(=O)c1ccn(Cc2cccc(Cl)c2)n1 do in these assays?
12-LOX inh: -6%

Results for COCCCn1cc(CN2CC(N3CCCCC3)CS2(=O)=O)nn1 (stereo not drawn) ?
12-LOX inh: 0%; TRPML1 ag: 0

What do the screens show for `O=C(NC(=S)Nc1ccc(S(=O)(=O)NC2CCCCC2)cc1)c1cccs1`?
Vif-A3G inh: -3%; Vif-A3F inh: 6%; 12-LOX inh: 16µM*; Glioma ERSR ind: -5%; TRPML1 inh: 6; TRPML1 ag: 0

What do the screens show for `O=c1oc2ccccc2cc1-c1ccccc1`?
Vif-A3G inh: -1%; Vif-A3F inh: -5%; 12-LOX inh: 2%; Glioma ERSR ind: 5%; TRPML1 inh: -3; TRPML1 ag: 2

What do the screens show for `CC(C)c1ccccc1NC(=O)c1ccc(Cl)cc1F`?
12-LOX inh: -23%

What do the screens show for `O=C1NCc2ccccc2CC12CCN(Cc1ccc(Cl)cc1)C2` (stereo not drawn)?
12-LOX inh: 22µM*

How did c1ccc(-c2cnn3c(-c4ccccc4)c(-c4ccccc4)nc3n2)cc1 do in these assays?
Vif-A3G inh: inconclusive; Vif-A3F inh: inconclusive; 12-LOX inh: -8%; Glioma ERSR ind: -1%; TRPML1 inh: -25; TRPML1 ag: 79*

How did CN(C)C(CNc1ccc(S(C)(=O)=O)cc1[N+](=O)[O-])c1ccccc1 (stereo not drawn) do in these assays?
Vif-A3G inh: 1%; Vif-A3F inh: -5%; 12-LOX inh: 49%; Glioma ERSR ind: 0%; TRPML1 inh: 10; TRPML1 ag: 3

Results for Cc1ccc(S(=O)(=O)N2CCc3ccccc3CC2)cc1 ?
Vif-A3G inh: 1%; Vif-A3F inh: 11%; 12-LOX inh: 1%; Glioma ERSR ind: -5%; TRPML1 inh: -7; TRPML1 ag: 1

What do the screens show for `Clc1cccc(-c2noc(-c3ccc[nH]3)n2)c1`?
12-LOX inh: 45µM*

Results for Cc1ccc(C(=O)C(C)OC(=O)c2ccc(S(=O)(=O)N(C)C)cc2)cc1 (stereo not drawn) ?
12-LOX inh: 85%

How did S=C1NCCc2ccccc2C1c1ccccc1 (stereo not drawn) do in these assays?
Vif-A3G inh: 0%; Vif-A3F inh: -1%; 12-LOX inh: 35µM*; Glioma ERSR ind: -9%; TRPML1 inh: 4; TRPML1 ag: 0

How did Nc1c(C(=O)N/N=C/c2ccccc2Cl)oc2nc(-c3ccccc3)cc(-c3ccco3)c12 do in these assays?
Vif-A3G inh: inconclusive; Vif-A3F inh: 7.1µM*; 12-LOX inh: 0%; Glioma ERSR ind: 0%; TRPML1 inh: 0; TRPML1 ag: 2

Results for Cc1cc(C(C)(C)C)cc(C)c1Cn1c2[n+](c3ccc(C(F)(F)F)cc31)CCCCC2 ?
Vif-A3G inh: -5%; Vif-A3F inh: 3%; 12-LOX inh: 35µM*; Glioma ERSR ind: -15%; TRPML1 inh: 33; TRPML1 ag: 2

Results for CN1C(=O)/C(=C/c2ccccc2OCc2ccc(F)cc2)N(C)C1=S ?
Vif-A3G inh: -3%; Vif-A3F inh: 3.5µM*; 12-LOX inh: -19%; Glioma ERSR ind: -3%; TRPML1 inh: 28; TRPML1 ag: 0

What do the screens show for `CCOc1ccc(CNC(=O)c2noc(C)c2Cn2nc(C)cc2C)cc1`?
12-LOX inh: -4%

Results for CC1CCN(S(=O)(=O)c2ccc3nc(Nc4ccc(C#N)cc4)ccc3c2)CC1 ?
Vif-A3G inh: 2%; Vif-A3F inh: 2%; 12-LOX inh: inconclusive; Glioma ERSR ind: -3%; TRPML1 inh: 18; TRPML1 ag: 4

Results for O=c1cc(CSc2ccc(Cl)cc2)[nH]c2[nH]n(-c3ccccc3)c(=O)c12 ?
Vif-A3G inh: 0%; Vif-A3F inh: 12%; 12-LOX inh: 40µM*; Glioma ERSR ind: -4%; TRPML1 inh: 22; TRPML1 ag: 0

What do the screens show for `Cc1cc(C)c2nc(SCC(=O)NCCC3=CCCCC3)cc(C)c2c1`?
Vif-A3G inh: 1%; Vif-A3F inh: -11%; 12-LOX inh: 16µM*; Glioma ERSR ind: -2%; TRPML1 inh: -13; TRPML1 ag: 2

What do the screens show for `CC(=O)N/N=C/c1cc(C(C)C)cc(/C=N/NC(C)=O)c1O`?
Vif-A3G inh: inconclusive; Vif-A3F inh: 32µM*; 12-LOX inh: 0%; Glioma ERSR ind: -6%; TRPML1 inh: 10; TRPML1 ag: 10

Results for COc1cc(Cl)cc(C(c2c(C(=O)O)[nH]c3ccccc23)c2c(C(=O)O)[nH]c3ccccc23)c1O ?
Vif-A3G inh: 2%; Vif-A3F inh: 10%; 12-LOX inh: 16µM*; Glioma ERSR ind: -6%; TRPML1 inh: 5; TRPML1 ag: 1

How did O=C1NC[C@@H](CCCCN2C[C@H](Cc3ccc(O)cc3)N(CC3CCCCC3)C(=O)C2=O)N(CC2CCCCC2)C1=O do in these assays?
12-LOX inh: 22µM*; TRPML1 ag: -1

How did Cc1ccc(SCC(=O)NC(C)(C#N)C2CC2)c(C)c1 (stereo not drawn) do in these assays?
12-LOX inh: 35µM*

Results for Cc1ccc(-c2cc(C(=O)O)c3cc(C)ccc3n2)c(C)c1 ?
12-LOX inh: 0%

What do the screens show for `N#C/C(=C/c1ccccc1)C(=O)NCc1ccccc1`?
Vif-A3G inh: -16%; Vif-A3F inh: -37%; 12-LOX inh: -1%; Glioma ERSR ind: inconclusive; TRPML1 inh: -4; TRPML1 ag: 1

How did CSc1oc(-c2ccco2)nc1S(=O)(=O)c1ccc(C)cc1 do in these assays?
Vif-A3G inh: 2%; Vif-A3F inh: -3%; 12-LOX inh: inconclusive; Glioma ERSR ind: -3%; TRPML1 inh: -8; TRPML1 ag: 1

Results for CCOc1ccccc1OCc1nn2c(C3COc4ccccc4O3)nnc2s1 (stereo not drawn) ?
12-LOX inh: 7.1µM*

Results for S=c1[nH]c2ccc(Cl)cc2[nH]1 ?
Vif-A3G inh: -11%; 12-LOX inh: inconclusive; Glioma ERSR ind: -5%; TRPML1 inh: 20; TRPML1 ag: 0

What do the screens show for `COC(=O)c1cc(Br)c(O)c(Br)c1`?
12-LOX inh: -20%

Results for COc1cccc2cc(-c3nnc(SCC(=O)Nc4ccc(C)cc4)n3N)oc12 ?
12-LOX inh: -20%

How did COc1ccc2oc(/C=C/N(C)C)c(C(=O)c3ccc(Cl)cc3)c2c1 do in these assays?
Vif-A3G inh: -1%; Vif-A3F inh: -12%; 12-LOX inh: 7.1µM*; Glioma ERSR ind: -2%; TRPML1 inh: 0; TRPML1 ag: 0

How did CC(=O)N1C(=O)/C(=C2\SC(=S)N(c3c(C)n(C)n(-c4ccccc4)c3=O)C2=O)c2ccccc21 do in these assays?
Vif-A3G inh: -4%; Vif-A3F inh: -11%; 12-LOX inh: inconclusive; Glioma ERSR ind: -3%; TRPML1 inh: -9; TRPML1 ag: 1

Assay outcomes deposited in PubChem BioAssay by National Center for Advancing Translational Sciences (NCATS).
